An excerpt weighted towards active compounds, which were near 32% of everything screened.
CYP2C19 inh: blocks human cytochrome P450 2C19 | P33261 | inhibition, % at 5 µM | CYP2C19 Supersomes, luciferin-H EGE luminescence, 30 min | 96,000 tested, 21% active | AID 778;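 active means CYP2C19 inhibition above a set limit at 5 µM in the primary screen, cut at about 50% in these data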;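 further: plate controls were negative control wells for no effect and 2.5 mM tranylcypromine positive control for full effect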
Target sequence (P33261 whole entry, looked up): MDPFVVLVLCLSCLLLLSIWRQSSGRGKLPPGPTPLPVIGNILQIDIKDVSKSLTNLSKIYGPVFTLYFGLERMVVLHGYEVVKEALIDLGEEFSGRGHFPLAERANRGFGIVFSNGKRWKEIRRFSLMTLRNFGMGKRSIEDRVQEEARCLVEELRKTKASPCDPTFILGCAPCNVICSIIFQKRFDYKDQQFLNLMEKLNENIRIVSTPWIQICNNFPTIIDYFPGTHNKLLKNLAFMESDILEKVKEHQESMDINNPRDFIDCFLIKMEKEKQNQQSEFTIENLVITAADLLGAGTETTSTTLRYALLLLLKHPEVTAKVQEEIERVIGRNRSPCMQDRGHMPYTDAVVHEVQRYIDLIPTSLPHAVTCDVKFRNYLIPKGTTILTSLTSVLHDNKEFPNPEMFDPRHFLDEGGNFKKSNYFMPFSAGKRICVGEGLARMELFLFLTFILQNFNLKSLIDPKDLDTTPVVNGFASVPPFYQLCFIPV
PostGolgi ctrl: growth of the yeast control strain, post-Golgi counter-screen. 98,000 tested, 5% active. inhibition, % at 10 µM. efflux-deficient yeast background strain, growth absorbance A615, 16 h. AID 738
CYP2C9 inh: inhibitors of human CYP2C9 | P11712 | CYP2C9 Supersomes, luciferin-H conversion, luminescence | inhibition, % at 5 µM | 96,000 tested, 20% active;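 active means blocking of liver enzyme CYP2C9 beyond about 50% at 5 µM, limit read from the data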
CYP2C19 act: cytochrome P450 2C19 (human) activation; P33261; recombinant CYP2C19, luciferin-H EGE luminescence; hits give high values; 0 = fully inhibited enzyme, 1 = untreated enzyme; activation factor at 5 µM; 96,000 tested, under 10 active; AID 1025;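 active means activation factor of at least 2 at 5 µM in the primary screen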;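 further: 0 = wells with 2.5 mM tranylcypromine and 1 = vehicle-only wells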
CYP2C9 act: increases human cytochrome P450 2C9 activity; P11712; recombinant CYP2C9, luciferin-H conversion, luminescence; hits give high values; factor 1 = untreated enzyme, 0 = blocked; activation factor at 5 µM; 96,000 tested, 1.4% active;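 active means activation factor of 2 or more for CYP2C9 at a 5 µM dose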;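 further: 0 = sulfaphenazole-blocked wells and 1 = vehicle-only wells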
PostGolgi yeast: growth inhibition of a yeast mutant, post-Golgi transport screen; 98,000 tested, 0.9% active; AID 739; inhibition, % at 10 µM; post-Golgi transport phenotypic cell assay;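 further: yeast cells grown in 1536-well plates; yeast grown about 18 h at 30C before absorbance read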
The depositor's hits bear a star. Unless noted, no stated cut-off is given here; in the data, active means inhibition above about 30%; inactive means the rest.

How did COc1ccc(NC(=O)C2CCN(C(=O)c3ccccc3)CC2)c(OC)c1 do in these assays?
CYP2C19 inh: 12; PostGolgi ctrl: 1; CYP2C9 inh: -10; CYP2C19 act: 0.9; CYP2C9 act: 1.1; PostGolgi yeast: -7

How did Cc1sc(NC(=O)CN(C)C2CCCCC2)nc1-c1ccc2c(c1)CCN2S(=O)(=O)c1ccccc1 do in these assays?
CYP2C19 inh: 15; PostGolgi ctrl: -10; CYP2C9 inh: 28; CYP2C19 act: 0.9; CYP2C9 act: 0.7; PostGolgi yeast: -11

How did C=CCn1c(N2C(=O)CC(Cc3ccccc3)C2=O)nc2ccccc21 (stereo unspecified) do in these assays?
CYP2C19 inh: 79*; PostGolgi ctrl: 12; CYP2C9 inh: -3; CYP2C19 act: 0.2; CYP2C9 act: 1; PostGolgi yeast: 0

What do the screens show for `COc1ccc(C(=O)OCC(=O)c2ccccc2)cc1S(=O)(=O)N1CCOCC1`?
CYP2C19 inh: 78*; PostGolgi ctrl: -5; CYP2C9 inh: 56*; CYP2C19 act: 0.2; CYP2C9 act: 0.4; PostGolgi yeast: 6

How did COc1ccc(-c2nc(-n3c(C)c(C(C)=O)c(C(C)=O)c3C)sc2C)cc1 do in these assays?
CYP2C19 inh: 30; PostGolgi ctrl: 24; CYP2C9 inh: 37; CYP2C19 act: 0.7; CYP2C9 act: 0.6; PostGolgi yeast: -2

Results for O=C(Nc1sc2c(c1C(=O)O)CCCCC2)c1ccco1 ?
CYP2C19 inh: 40; PostGolgi ctrl: 22; CYP2C9 inh: 51*; CYP2C19 act: 0.6; CYP2C9 act: 0.5; PostGolgi yeast: 0

Results for COc1cc2c(cc1OC)C(c1ccc(-c3ccc(Cl)c(Cl)c3)o1)=NCC2 ?
CYP2C19 inh: 83*; PostGolgi ctrl: 19; CYP2C9 inh: 95*; CYP2C19 act: 0.2; CYP2C9 act: 0.1; PostGolgi yeast: 8

How did CCCc1ccc(-c2cc(C(=O)N/N=C/c3ccc([N+](=O)[O-])o3)c3ccccc3n2)cc1 do in these assays?
CYP2C19 inh: 51*; PostGolgi ctrl: 32*; CYP2C9 inh: 96*; CYP2C19 act: 0.5; CYP2C9 act: 0; PostGolgi yeast: 6

What do the screens show for `O=C(CCCn1c(=S)[nH]c2ccc(Br)cc2c1=O)N1CCN(c2ccccn2)CC1`?
CYP2C19 inh: 70*; PostGolgi ctrl: 14; CYP2C9 inh: 55*; CYP2C19 act: 0.3; CYP2C9 act: 0.4; PostGolgi yeast: -2

Results for CCOC(=O)c1ccc(NC(=O)COc2ccc(S(=O)(=O)NC(C)CC)cc2)cc1 (stereo unspecified) ?
CYP2C19 inh: 22; PostGolgi ctrl: -3; CYP2C9 inh: 34; CYP2C19 act: 0.8; CYP2C9 act: 0.7; PostGolgi yeast: -23

How did Cc1cccc(N2CCN(C(=O)C3CCN(S(=O)(=O)c4cccnc4)CC3)CC2)c1C do in these assays?
CYP2C19 inh: 14; PostGolgi ctrl: 1; CYP2C9 inh: 20; CYP2C19 act: 0.9; CYP2C9 act: 0.8; PostGolgi yeast: -13

Results for CCCn1nnnc1SCC(=O)N1CCCC1 ?
CYP2C19 inh: 2; PostGolgi ctrl: 13; CYP2C9 inh: -5; CYP2C19 act: 1; CYP2C9 act: 1.1; PostGolgi yeast: -3

Results for COc1cccc(NC(=O)CSc2nnc(-c3ccoc3C)n2CC2CCCO2)c1 (stereo unspecified) ?
CYP2C19 inh: 10; PostGolgi ctrl: 7; CYP2C9 inh: 18; CYP2C19 act: 0.9; CYP2C9 act: 0.8; PostGolgi yeast: 1

Results for Cc1ccc(N(C(C)C(=O)N2CCC(C)CC2)S(C)(=O)=O)cc1C (stereo unspecified) ?
CYP2C19 inh: 22; PostGolgi ctrl: 21; CYP2C9 inh: -22; CYP2C19 act: 0.8; CYP2C9 act: 1.2; PostGolgi yeast: -28

Results for CCCC(=O)Nc1ccc2nc(SCC(=O)Nc3ccc(N4CCOCC4)c(Cl)c3)sc2c1 ?
CYP2C19 inh: 40; PostGolgi ctrl: -1; CYP2C9 inh: 69*; CYP2C19 act: 0.6; CYP2C9 act: 0.3; PostGolgi yeast: -1

What do the screens show for `CN(C)c1ccc(C2NCC(CCl)O2)cc1` (stereo unspecified)?
CYP2C19 inh: 17; PostGolgi ctrl: 5; CYP2C9 inh: -8; CYP2C19 act: 0.8; CYP2C9 act: 1.1; PostGolgi yeast: 11

Results for O=C1CSC(c2ccccc2F)N1c1cc(Cl)ccc1O (stereo unspecified) ?
CYP2C19 inh: 84*; PostGolgi ctrl: 13; CYP2C9 inh: -34; CYP2C19 act: 0.2; CYP2C9 act: 1.3; PostGolgi yeast: 1

Screening data from PubChem BioAssay.
